In PubChem BioAssay (EPA / NIEHS) one finds outcome and AC50 data, which are given here for 21 compounds.

Structures are written as SMILES. Records with an inconclusive call do not appear. Some structures have more than one record in an assay (separate samples or runs), and their calls can disagree. Calls of active or inactive are those of the source. The calls were made as follows: active = hit-call score of the fitted dose curve at least 0.9, where 1 is the maximum; inconclusive = response in the unintended direction; inactive = score below 0.9.

For assay [1], the target named is rat Peripheral-type Benzodiazepine Receptor (PBR), Tspo (gene 24230) (UniProt P16257). The experiment in a line: NVS_MP_rPBR: NovaScreen (NVS) Membrane Protein Assay for rat Peripheral-type Benzodiazepine Receptor (PBR) (AID 2283335). The gist of the method: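 Radioligand displacement, rat kidney membrane prep, 1 h exposure, filter-based scintillation read; DMSO baseline, loss-of-signal scored. Primary screen at 25 uM in duplicate, actives followed up in concentration series.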

Assay [2] addresses rat Thyrotropin Releasing Hormone Receptor (TRH), Trhr (gene 25570) (UniProt Q01717). In words: NVS_GPCR_rTRH: NovaScreen (NVS) G Protein-Coupled Receptor Assay for rat Thyrotropin Releasing Hormone Receptor (TRH) (AID 2283329).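 Also: hit means lower bound tracer signal versus DMSO baseline.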 The method, boiled down: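 Competitive radioligand binding on rat forebrain membrane preparations, with filtration and scintillation readout after 4 h. Primary testing in duplicate at 25 uM; actives confirmed in concentration-response. DMSO defined baseline.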

Assay [3] has as its target Estrogen receptor (Homo sapiens) (UniProt P03372). In words: OT_ER_ERaERa_1440: Odyssey Thera (OT) 24-hour HEK293T Protein-Complementation Assay for Estrogen Receptor-alpha/-alpha Homodimer (AID 2283349).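 Also: hits raise fluorescence above DMSO for agonists and antagonists alike.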 The gist of the method:
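Protein-fragment complementation between two human ERα ligand-binding domains (aa 310-547) in stably transfected HEK293T cells was monitored after 24 h treatment, using fluorescence intensity relative to vehicle controls.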

For assay [4], the target named is human Peripheral-type Benzodiazepine Receptor (PBR), TSPO (gene 706) (UniProt P30536). The experiment in a line: NVS_MP_hPBR: NovaScreen (NVS) Membrane Protein Assay for human Peripheral-type Benzodiazepine Receptor (PBR) (AID 2283331).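 Also: hits reduce radioligand binding relative to DMSO baseline.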 The gist of the method:
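Scintillation counts of filter-bound radioligand served as read-out after 1 h chemical dosing of human colonic membrane preparations. Activity was scored as signal loss against DMSO; initial duplicates at 25 uM, confirmatory concentration series afterward.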

In assay [5] the target is bovine Estrogen Receptor (ER), ESR1 (gene 407238) (UniProt P49884). The experiment in a line: NVS_NR_bER: NovaScreen (NVS) Nuclear Receptor Binding Assay for bovine Estrogen Receptor (ER) (AID 2283345).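 Also: actives lower the bound radioligand count which means they displace the ER ligand.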 The gist of the method: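 Displacement of a radioligand from estrogen receptor in bovine uterine membrane preparations; scintillation signal taken at 18 hours, DMSO as baseline. Single-concentration duplicates (25 uM) preceded concentration-response follow-up of actives.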

For assay [6], the target named is Estrogen receptor (Homo sapiens) (UniProt P03372). The experiment in a line: NVS_NR_hER: NovaScreen (NVS) Nuclear Receptor Binding Assay for human Estrogen Receptor (ER) (AID 2283348). The gist of the method:
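Scintillation signal from bound radioligand was measured 18 hours after chemical addition to cell-free MCF7 protein extracts, with DMSO as baseline. Activity was scored as signal loss; compounds ran first at 25 uM in duplicate.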

Assay [7] has as its target chimpanzee Androgen Receptor (AR), AR (gene 747460) (UniProt O97775). The experiment in a line: NVS_NR_cAR: NovaScreen (NVS) Nuclear Receptor Binding Assay for chimpanzee Androgen Receptor (AR) (AID 2283346).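 Also: radioligand displacement from AR measured by scintillation counting in a cell-free assay; a loss of bound radioligand signal versus DMSO counts as binding.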 The gist of the method:
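Cell-free competition binding with insect-cell (Sf9/Sf21) extracted chimpanzee AR; scintillation signal from lysate at 72 h. Screened in duplicate at 25 uM, then concentration-response for actives; fitting relative to DMSO.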

Assay [8] deals with Sodium channel protein type 1 subunit alpha (Rattus norvegicus) (UniProt P04774). In words: NVS_IC_rNaCh_site2: NovaScreen (NVS) Ion Channel Assay for rat Sodium Channel, Site 2 (NaCh) (AID 2283322).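 Also: hit means loss of radioligand binding signal relative to DMSO so AC50 marks displacement.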 The method, boiled down: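 Membranes: rat forebrain. Format: competitive radioligand displacement, filter separation, scintillation readout, 1 h exposure. Primary screen in duplicate at 25 uM; actives retested in concentration series.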

Assay [9] in a line: NVS_IC_rCaBTZCHL: NovaScreen (NVS) Ion Channel Assay for Calcium Channel, Type L, Benzothiazepine Site (CaBTZCHL) (AID 2283337). The method, boiled down:
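Competitive displacement of a site-specific radioligand from rat cortex membranes, measured as signal loss against DMSO baseline by filter radiodetection after 1.5 h. Single-point 25 uM primary screen.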

Chain of human Peripheral-type Benzodiazepine Receptor (PBR), TSPO (gene 706) (P30536 whole entry, looked up): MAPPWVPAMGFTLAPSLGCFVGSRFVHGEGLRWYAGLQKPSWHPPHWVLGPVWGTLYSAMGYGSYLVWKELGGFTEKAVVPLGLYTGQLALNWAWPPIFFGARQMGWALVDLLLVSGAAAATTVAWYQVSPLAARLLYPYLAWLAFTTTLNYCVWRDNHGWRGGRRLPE
Chain of bovine Estrogen Receptor (ER), ESR1 (gene 407238) (P49884 whole entry, looked up): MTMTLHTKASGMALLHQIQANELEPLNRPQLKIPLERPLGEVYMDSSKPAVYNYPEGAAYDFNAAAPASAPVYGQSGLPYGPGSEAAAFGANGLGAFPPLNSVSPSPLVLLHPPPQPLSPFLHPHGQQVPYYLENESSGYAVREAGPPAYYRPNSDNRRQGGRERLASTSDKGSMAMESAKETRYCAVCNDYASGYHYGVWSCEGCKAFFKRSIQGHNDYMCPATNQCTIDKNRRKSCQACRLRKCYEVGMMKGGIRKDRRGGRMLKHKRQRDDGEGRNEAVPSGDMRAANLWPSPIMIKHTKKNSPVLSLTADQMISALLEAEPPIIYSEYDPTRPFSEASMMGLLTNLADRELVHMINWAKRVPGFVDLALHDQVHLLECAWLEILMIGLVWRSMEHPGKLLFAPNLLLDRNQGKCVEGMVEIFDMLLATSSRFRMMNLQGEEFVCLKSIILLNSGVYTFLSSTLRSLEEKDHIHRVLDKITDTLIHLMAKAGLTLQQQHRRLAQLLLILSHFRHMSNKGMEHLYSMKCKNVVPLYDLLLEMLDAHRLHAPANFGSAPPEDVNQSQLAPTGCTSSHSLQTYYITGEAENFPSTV
Chain of chimpanzee Androgen Receptor (AR), AR (gene 747460) (O97775 whole entry, looked up): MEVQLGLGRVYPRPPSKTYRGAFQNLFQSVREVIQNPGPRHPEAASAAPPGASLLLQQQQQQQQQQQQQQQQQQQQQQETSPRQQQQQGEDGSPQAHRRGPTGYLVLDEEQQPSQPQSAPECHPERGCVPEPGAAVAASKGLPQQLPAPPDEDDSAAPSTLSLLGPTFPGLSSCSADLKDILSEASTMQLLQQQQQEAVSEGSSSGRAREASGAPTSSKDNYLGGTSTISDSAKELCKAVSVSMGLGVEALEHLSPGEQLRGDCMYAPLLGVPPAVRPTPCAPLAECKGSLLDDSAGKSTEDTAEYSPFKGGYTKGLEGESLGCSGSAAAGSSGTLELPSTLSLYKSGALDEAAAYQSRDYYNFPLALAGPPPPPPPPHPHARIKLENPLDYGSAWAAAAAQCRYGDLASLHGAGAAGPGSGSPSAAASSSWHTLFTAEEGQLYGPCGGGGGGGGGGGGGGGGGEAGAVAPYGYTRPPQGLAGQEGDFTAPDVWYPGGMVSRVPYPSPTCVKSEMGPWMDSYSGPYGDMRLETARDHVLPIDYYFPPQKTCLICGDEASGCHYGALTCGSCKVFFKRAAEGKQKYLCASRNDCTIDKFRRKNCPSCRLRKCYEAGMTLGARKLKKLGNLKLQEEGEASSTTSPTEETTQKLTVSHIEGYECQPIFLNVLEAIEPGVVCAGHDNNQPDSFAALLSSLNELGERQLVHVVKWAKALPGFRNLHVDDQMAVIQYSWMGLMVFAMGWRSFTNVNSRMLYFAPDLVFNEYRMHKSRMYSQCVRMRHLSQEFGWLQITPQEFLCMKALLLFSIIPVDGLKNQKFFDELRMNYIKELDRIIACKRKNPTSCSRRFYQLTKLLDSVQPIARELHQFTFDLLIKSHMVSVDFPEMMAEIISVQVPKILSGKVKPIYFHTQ
Chain of Estrogen receptor (Homo sapiens) (P03372 whole entry, looked up, the tested form may be a part): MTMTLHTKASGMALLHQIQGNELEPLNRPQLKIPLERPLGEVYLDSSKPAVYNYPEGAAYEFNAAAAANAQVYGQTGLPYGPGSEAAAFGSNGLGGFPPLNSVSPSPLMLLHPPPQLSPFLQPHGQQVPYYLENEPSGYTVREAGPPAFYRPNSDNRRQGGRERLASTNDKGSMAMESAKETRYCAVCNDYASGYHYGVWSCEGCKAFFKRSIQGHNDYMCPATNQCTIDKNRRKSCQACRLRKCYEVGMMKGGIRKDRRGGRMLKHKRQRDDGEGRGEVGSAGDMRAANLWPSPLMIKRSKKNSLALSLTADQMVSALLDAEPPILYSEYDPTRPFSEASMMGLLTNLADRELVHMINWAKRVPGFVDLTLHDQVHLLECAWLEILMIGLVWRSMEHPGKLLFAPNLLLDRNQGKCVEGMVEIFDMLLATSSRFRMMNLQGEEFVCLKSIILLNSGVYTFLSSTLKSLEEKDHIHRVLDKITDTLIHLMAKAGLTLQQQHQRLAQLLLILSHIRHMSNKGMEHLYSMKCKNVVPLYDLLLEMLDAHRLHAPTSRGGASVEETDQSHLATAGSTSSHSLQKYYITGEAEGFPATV
Chain of rat Thyrotropin Releasing Hormone Receptor (TRH), Trhr (gene 25570) (Q01717 whole entry, looked up): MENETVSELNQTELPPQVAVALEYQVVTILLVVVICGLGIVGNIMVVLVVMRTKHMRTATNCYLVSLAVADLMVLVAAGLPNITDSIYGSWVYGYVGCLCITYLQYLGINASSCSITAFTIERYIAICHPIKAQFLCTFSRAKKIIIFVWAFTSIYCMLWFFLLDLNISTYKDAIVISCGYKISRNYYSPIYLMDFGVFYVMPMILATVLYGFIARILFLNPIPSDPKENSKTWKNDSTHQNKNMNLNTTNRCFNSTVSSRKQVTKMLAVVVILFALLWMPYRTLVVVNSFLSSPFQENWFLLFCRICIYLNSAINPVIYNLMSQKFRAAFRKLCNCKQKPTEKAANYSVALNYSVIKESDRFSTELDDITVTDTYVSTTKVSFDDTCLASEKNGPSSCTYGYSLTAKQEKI
Chain of rat Peripheral-type Benzodiazepine Receptor (PBR), Tspo (gene 24230) (P16257 whole entry, looked up): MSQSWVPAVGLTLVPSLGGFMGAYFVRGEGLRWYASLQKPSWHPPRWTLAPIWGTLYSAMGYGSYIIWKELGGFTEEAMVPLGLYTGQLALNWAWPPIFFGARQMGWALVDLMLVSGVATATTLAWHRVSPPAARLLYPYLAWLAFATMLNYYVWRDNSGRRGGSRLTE

Turning to `CCCCCCCCCCC(CO)CCCCCCCC` (stereo not given), the call in assay [1] was inactive.

Regarding `CN(C)CCCN`, the call in [2] and in assay [3] was inactive.

On to `CN(CCOc1ccc(CC2SC(=O)NC2=O)cc1)c1ccccn1` (stereo not given), for which the AC50 (as a rule, the concentration giving half of the maximal activity seen) in assay [4] was 5.39 µM (active); in assay [1], 12.9 µM (active). Moreover, the outcome in assay [5] and in assay [6] was inactive.

In the case of `CC1=CC(=O)NS(=O)(=O)O1`, the result in assay [2] was inactive.

Take `CCCc1c(OCCCOc2ccc(OCC(=O)O)cc2)ccc(C(C)=O)c1O`: the result in [5] was inactive.

As to `C=CCOc1nc(OCC=C)nc(OCC=C)n1`, the compound was classed as inactive in assay [2]. For the same compound, the concentration at half-maximal activity (AC50) in assay [4] was 14.3 µM (active); in assay [1], 6.87 µM (active).

With `CCCCCCCCCCCCN`, the compound was called inactive in assay [2].

As for `O=Nc1ccc(Nc2ccccc2)cc1`, the result in assay [5], in assay [7], in [6] and in [3] was inactive.

For `CC(C)=CCO`, the compound was classed as inactive in assay [5].

With `NNc1nc(-c2ccc(N)cc2)cs1`, the compound was classed as inactive in [5] and in assay [6].

Regarding `Cc1cccc(C)c1C`, the compound was classed as inactive in [8].

Consider `CC(C)(C#N)c1cc(Cn2cncn2)cc(C(C)(C)C#N)c1`, for which the call in [2] was inactive.

Turning to `OCCOCCOCCOCCO`, the compound was called inactive in assay [2], in assay [7] and in [3].

For the compound `C#C[C@]1(O)CC[C@H]2[C@@H]3CCC4=Cc5oncc5C[C@]4(C)[C@H]3CC[C@@]21C`, the result in assay [5], in assay [7] and in assay [6] was inactive. In addition, the AC50 in assay [6] is 11.5 µM (active).

On to `OCCN1CCNCC1`, for which the call in assay [2] and in assay [3] was inactive.

For the compound `O=P(c1ccccc1)(c1ccccc1)c1ccccc1`, the AC50 in assay [8] is 8.17 µM (active). Further, in [9], the result was inactive.

Take `Nc1cccc(S(=O)(=O)c2cccc(N)c2)c1`: the compound was classed as inactive in assay [5].

`C=CC(=O)OCC(O)COc1ccccc1` (stereo not given): the outcome in assay [5] was inactive.

For the compound `O=C(Cl)c1cccc(C(=O)Cl)c1`, the outcome in [2] was inactive.

As for `O=C=NC1CCC(CC2CCC(N=C=O)CC2)CC1` (stereo not given), the half-maximal activity concentration (AC50) in assay [8] was 4.47 µM (active).

For the compound `O=C(Oc1ccccc1)c1ccc(O)cc1`, the half-maximal activity concentration (AC50) in assay [4] is 9.99 µM (active); in [1], 4.86 µM (active). The compound was classed as inactive in [7].
